# Measured values reported in ChEMBL document CHEMBL1157539, “Thousands of chemical starting points for antimalarial lead identification” (Nature, 2010).
# How the values were obtained:
# Assay type in all cases: functional
# [1] = tested on: Plasmodium falciparum; assay: GSK_TCMDC: Inhibition of Plasmodium falciparum 3D7 in whole red blood cells, using parasite LDH activity as an index of growth. Test compounds present at 2uM
# [2] = tested on: Plasmodium falciparum; assay: GSK_TCMDC: Inhibition of Plasmodium falciparum Dd2 in whole red blood cells, using parasite LDH activity as an index of growth. Test compounds present at 2uM
# [3] = tested on: HepG2; assay: GSK_TCMDC: Percent inhibition of human HepG2 cell line. Test compounds present at 10uM.
SMILES,Inhibition [1] [%],Inhibition [2] [%],Inhibition [3] [%]
CCOc1ccc(-c2nonc2NC(=O)c2ccccc2OC)cc1OCC,100,99,24
CCC(=O)Oc1ccc(NC(=O)c2cccc(OC)c2)cc1,98,3,17
CCCCCCCCc1nc(C)c(Br)c(O)c1Br,96,95,2
CCN(CC)CCOc1ccc(Nc2ncc3cc(-c4c(Cl)cccc4Cl)c(=O)n(C)c3n2)cc1 [PD-0166285],90,91,72
C=CCc1cc(Br)ccc1OCCCOc1c(C)nc(N)nc1N.Cl,94,96,56
CC(=O)Nc1ccc(-c2nc3ccc(-c4nc5ccc(NC(C)=O)cc5[nH]4)cc3[nH]2)cc1,99,99,0
COc1ccc2nc(Nc3nc(-c4ccccn4)cs3)sc2c1,93,94,40
Cc1nnsc1C(=O)Nc1ccc(-c2cccc(-c3nc4cc(F)ccc4[nH]3)c2)cc1,96,27,44
COc1cccc(CC(=O)NC2CCN(c3ccnc4cc(Cl)ccc34)C2)c1.O=C(O)C(F)(F)F (stereo not given),100,85,9
Cc1ccc(C(=O)NCC2CCN(c3ccc(C(F)(F)F)cc3NC(=O)c3ccco3)CC2)cn1,91,73,9
